Calls of active or inactive are those of the source. Rule for the calls: active = hit-call score of the fitted dose curve at least 0.9, where 1 is the maximum; inactive = score below 0.9.

Usually AC50 stands for the concentration giving half of the maximal activity seen.

The target in assay [1] is Bile acid receptor (Homo sapiens) (UniProt Q96RI1). The assay is described as follows: ATG_IR1_CIS: Attagene CIS-FACTORIAL HepG2 Assay for human Nuclear Receptor Subfamily 1 Group H Member 4 (NR1H4), IR1 submotif (AID 2282946). The settings on record: IR1 reporter transcription, actives raise or lower the signal. The procedure, abridged:
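HepG2 cells transiently transfected with multiplexed cis-element reporter units read endogenous transcription factor activity. After 24 h compound exposure, reporter mRNA was quantified by RT-PCR, fluorescent labelling, HpaI digestion and capillary electrophoresis; bidirectional fitting versus DMSO baseline.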

Assay [2] is described as follows: ATG_GRE_CIS: Attagene CIS-FACTORIAL HepG2 Assay for human Glucocorticoid Response Elements (GRE) (AID 2282947). The settings on record: HepG2 GRE cis-reporter, Attagene multiplex mRNA; actives raise or lower the signal. A digest of the protocol: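 Multiplexed cis-reporter mRNA induction, HepG2, 24 h post-dose. RT-PCR, FAM-labelled, HpaI-digested amplicons by CE. Bidirectional fit vs DMSO.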

Assay [3] can be described thus: ATG_ISRE_CIS: Attagene CIS-FACTORIAL HepG2 Assay for human Interferon Regulatory Factor 1 (IRF1) binding to an Interferon-Stimulated Response Element (ISRE) (AID 2282948). Particulars: HepG2 ISRE cis-reporter (Attagene), mRNA transcription readout; actives raise or lower the signal. A digest of the protocol:
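Multiplexed mRNA reporter readout in human liver HepG2 cells: cis-element-driven reporters transfected, compound added for 24 h, transcripts amplified, fluorescently labelled and sized by capillary electrophoresis; curve fitting bidirectional against DMSO.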

Assay [4] can be described thus: ATG_M_32_CIS: Attagene CIS-FACTORIAL HepG2 Assay for M32 Transcription Factor (Internal Marker) (AID 2282949).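 Note: background control marker of the multiplexed CIS panel rather than a real target.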 Particulars: HepG2 Attagene cis-factorial M32 reporter, mRNA; actives raise or lower the signal. A digest of the protocol:
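Transient MRTU transfection of HepG2; 24 h compound treatment; TriZol RNA, oligo(dT) RT, reporter PCR, 6-FAM primer extension, HpaI cut, CE. Gain/loss of signal vs DMSO.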

Assay [5] in a line: ATG_M_06_CIS: Attagene CIS-FACTORIAL HepG2 Assay for M06 Transcription Factor (Internal Marker) (AID 2282950). Particulars: HepG2 Attagene CIS-FACTORIAL M06 internal marker reporter; actives raise or lower the signal. A digest of the protocol: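 Terse: HepG2, transient MRTU transfection (FuGene 6), 24 h dosing; total RNA, oligo(dT) RT, PCR, FAM label, HpaI cut, capillary electrophoresis; bidirectional fit vs DMSO baseline; background-control endpoint.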

The target in assay [6] is Hypoxia-inducible factor 1-alpha (Homo sapiens) (UniProt Q16665). The assay is described as follows: ATG_HIF1a_CIS: Attagene CIS-FACTORIAL HepG2 Assay for human Hypoxia Inducible Factor 1 (HIF1A) (AID 2282951). Particulars: HepG2 Attagene cis-factorial HIF1a reporter transcription; actives raise or lower the signal. The procedure, abridged:
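Dosed 24 h, transfected HepG2 cells yielded total RNA whose reporter transcripts were RT-PCR-amplified and sized by capillary electrophoresis using fluorescent labelling; DMSO defined baseline, with gain and loss of signal both fitted.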

Assay [7] addresses Hepatocyte nuclear factor 6 (Homo sapiens) (UniProt Q9UBC0). Kind of assay: ATG_HNF6_CIS: Attagene CIS-FACTORIAL HepG2 Assay for human Hepatocyte Nuclear Factor 6 (HNF6) (AID 2282952). Particulars: HepG2 Attagene cis-factorial HNF6 reporter transcription; actives raise or lower the signal. The procedure, abridged: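 Endogenous factor activity read in transiently transfected HepG2 via promoter-regulated reporter transcripts. RNA harvested 24 h post-dosing, reverse-transcribed, PCR-amplified, FAM-labelled, HpaI-digested and resolved by capillary electrophoresis; fitted in both directions against DMSO.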

Assay [8] concerns the target Heat shock factor protein 1 (Homo sapiens) (UniProt Q00613). The assay is described as follows: ATG_HSE_CIS: Attagene CIS-FACTORIAL HepG2 Assay for human Heat Shock Transcription Factor 1 (HSE) (AID 2282953). The settings on record: HepG2 HSE cis-reporter, Attagene RNA transcription; actives raise or lower the signal. A digest of the protocol:
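Read-out: fluorescence of reporter-specific RT-PCR fragments separated by capillary electrophoresis. HepG2 carrying transfected cis-element reporter units; 24 h dosing; activity fitted in both directions relative to DMSO baseline.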

Assay [9] can be described thus: ATG_MRE_CIS: Attagene CIS-FACTORIAL HepG2 Assay for human Metal Responsive Element (MRE) (AID 2282954). The settings on record: HepG2 MRE cis-reporter transcription, Attagene multiplex; actives raise or lower the signal. The procedure, abridged:
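Multiplexed cis-reporter assay in human HepG2 liver cells, 24 h incubation with test chemical. Reporter transcripts measured by RT-PCR and capillary electrophoresis; values from bidirectional curve fitting versus DMSO.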

Assay [10] is described as follows: ATG_PBREM_CIS: Attagene CIS-FACTORIAL HepG2 Assay for human Phenobarbital-responsive Enhancer Module (PBREM) (AID 2282955). The settings on record: HepG2 PBREM cis-reporter, Attagene multiplexed transcription; actives raise or lower the signal. The procedure, abridged: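 Transfected liver-derived HepG2 cells exposed 24 h; PBREM reporter transcript quantified via RT-PCR and capillary electrophoresis, with activity in either direction referenced to DMSO.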

Assay [11] can be described thus: ATG_PXRE_CIS: Attagene CIS-FACTORIAL HepG2 Assay for human Pregnane X Receptor Element (PXRE) (AID 2282957). Particulars: HepG2 Attagene CIS-FACTORIAL PXRE reporter, mRNA; actives raise or lower the signal. A digest of the protocol:
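Reporter transcripts under endogenous PXR-responsive cis-regulation quantified from total RNA of transfected HepG2 cells 24 h post-dosing, via RT-PCR with fluorescent primer extension and capillary electrophoresis. Gain or loss of signal fitted against DMSO baseline.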

The nature of assay [12]: ATG_PPRE_CIS: Attagene CIS-FACTORIAL HepG2 Assay for human Peroxisome Proliferator-activated Response Element (PPRE) (AID 2282958). The settings on record: HepG2 PPRE cis-element reporter, Attagene transcription factor profiling; actives raise or lower the signal. A digest of the protocol:
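Measured endpoint: PPRE-controlled reporter mRNA, detected by RT-PCR and capillary electrophoresis fluorescence, from transiently transfected HepG2 cells 24 h after dosing. Curves fitted in both directions using DMSO baseline.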

The nature of assay [13]: ATG_RORE_CIS: Attagene CIS-FACTORIAL HepG2 Assay for human RAR-related Orphan Receptor Element (RORE) (AID 2282959). The settings on record: HepG2 Attagene cis-factorial RORE reporter, mRNA; actives raise or lower the signal. The procedure, abridged:
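Transiently transfected HepG2 reporter cells were treated 24 h. Reporter transcripts were detected by RT-PCR and capillary electrophoresis, with bidirectional fitting against DMSO.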

Assay [14] in a line: ATG_Sox_CIS: Attagene CIS-FACTORIAL HepG2 Assay for human SRY-box transcription factor (SOX) (AID 2282960). The settings on record: HepG2 Attagene cis-factorial SOX reporter, mRNA; actives raise or lower the signal. The procedure, abridged:
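Gain- or loss-of-signal endpoint, fitted bidirectionally with DMSO as negative control. Based on reporter mRNA from transfected HepG2 cells harvested 24 h post-treatment and quantified via RT-PCR and capillary electrophoresis.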

Assay [15] deals with Transcription factor Sp1 (Homo sapiens) (UniProt P08047). Kind of assay: ATG_Sp1_CIS: Attagene CIS-FACTORIAL HepG2 Assay for human Specificity Protein 1 (Sp1) (AID 2282961). The settings on record: HepG2 Sp1 cis-reporter transcription, actives raise or lower the signal. The procedure, abridged: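 Endpoint reflects endogenous Sp1 transcriptional activity, not an exogenous fusion protein: HepG2 cells with transfected cis-regulated reporters, 24 h dosing, RT-PCR/capillary electrophoresis mRNA read-out, DMSO-normalised bidirectional fit.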
Sequence of Transcription factor Sp1 (Homo sapiens) (P08047 whole entry, looked up, the tested form may be a part): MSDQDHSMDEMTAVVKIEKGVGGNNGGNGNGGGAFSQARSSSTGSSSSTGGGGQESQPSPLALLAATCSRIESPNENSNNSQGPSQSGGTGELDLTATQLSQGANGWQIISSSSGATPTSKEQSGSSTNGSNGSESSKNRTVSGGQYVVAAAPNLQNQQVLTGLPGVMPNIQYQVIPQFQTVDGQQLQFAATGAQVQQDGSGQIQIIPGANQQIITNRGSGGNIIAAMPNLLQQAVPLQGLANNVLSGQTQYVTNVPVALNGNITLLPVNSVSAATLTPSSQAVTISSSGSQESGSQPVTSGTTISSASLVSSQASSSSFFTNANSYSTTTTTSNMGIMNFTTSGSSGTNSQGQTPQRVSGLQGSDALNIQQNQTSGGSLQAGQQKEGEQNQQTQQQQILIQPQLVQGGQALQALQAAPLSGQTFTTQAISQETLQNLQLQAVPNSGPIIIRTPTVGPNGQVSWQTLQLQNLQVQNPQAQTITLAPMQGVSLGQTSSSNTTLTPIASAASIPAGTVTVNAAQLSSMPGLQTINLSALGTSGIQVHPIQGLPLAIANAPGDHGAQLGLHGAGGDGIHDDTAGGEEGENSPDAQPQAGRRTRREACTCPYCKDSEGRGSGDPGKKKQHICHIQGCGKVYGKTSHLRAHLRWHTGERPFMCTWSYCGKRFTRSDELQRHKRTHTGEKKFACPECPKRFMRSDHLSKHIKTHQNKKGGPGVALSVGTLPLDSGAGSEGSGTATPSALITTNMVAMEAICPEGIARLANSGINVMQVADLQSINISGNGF

Assay [16] can be described thus: ATG_SREBP_CIS: Attagene CIS-FACTORIAL HepG2 Assay for human Sterol Regulatory Element Binding (SREBP) (AID 2282962). The settings on record: HepG2 Attagene cis-factorial SREBP reporter, mRNA; actives raise or lower the signal. The procedure, abridged:
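Endogenous factor activity is measured in HepG2 through multiplexed reporter units under cis-element control. Following a 24 h incubation, reporter transcripts are reverse-transcribed, PCR-amplified and sized by capillary electrophoresis; activity is fitted in both directions relative to DMSO.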

The nature of assay [17]: ATG_TA_CIS: Attagene CIS-FACTORIAL HepG2 Assay for human TA Basal Promoter (AID 2282964). Particulars: HepG2 Attagene CIS-factorial TA basal promoter reporter; actives raise or lower the signal. A digest of the protocol:
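Transfected HepG2, 24 h compound exposure; RNA → RT-PCR → FAM primer extension → HpaI cut → CE fluorescence. Gain/loss-of-signal fitted against DMSO negative control. Background-control readout.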

A short description of assay [18]: ATG_TCF_b_cat_CIS: Attagene CIS-FACTORIAL HepG2 Assay for human T-Cell-Factor with beta-catenin (TCF/b-cat) (AID 2282965). Particulars: HepG2 TCF/beta-catenin cis-reporter transcription, actives raise or lower the signal. A digest of the protocol:
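Endogenous transcription factor activity is captured through cis-promoter reporter constructs transiently introduced into human HepG2 liver cells. Induced reporter mRNA is measured after 24 h and fitted bidirectionally relative to DMSO.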

The target of assay [19] is Paired box protein Pax-6 (Homo sapiens) (UniProt P26367). Kind of assay: ATG_Pax6_CIS: Attagene CIS-FACTORIAL HepG2 Assay for human Paired Box 6 (PAX6) (AID 2282956). Particulars: HepG2 CIS-FACTORIAL PAX6 reporter transcription, RNA readout; actives raise or lower the signal. A digest of the protocol:
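Fluorescent RT-PCR products separated by capillary electrophoresis report PAX6-linked promoter mRNA in HepG2 cells 24 h post-dose. Curves fitted bidirectionally, DMSO as negative control.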

For assay [20], the target named is Signal transducer and activator of transcription 3 (Homo sapiens) (UniProt P40763). The assay is described as follows: ATG_STAT3_CIS: Attagene CIS-FACTORIAL HepG2 Assay for human Signal Transducer and Activator of Transcription 3 (STAT3) (AID 2282963). Particulars: HepG2, Attagene cis-factorial STAT3 reporter transcription; actives raise or lower the signal. A digest of the protocol: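 Cis-factorial format: endogenous transcription factors in HepG2 drive transfected reporter units. After 24 h treatment, reporter RNA was reverse-transcribed, amplified, FAM-labelled and HpaI-digested before CE analysis; activity scored in both directions against DMSO.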
Sequence of Signal transducer and activator of transcription 3 (Homo sapiens) (P40763 whole entry, looked up): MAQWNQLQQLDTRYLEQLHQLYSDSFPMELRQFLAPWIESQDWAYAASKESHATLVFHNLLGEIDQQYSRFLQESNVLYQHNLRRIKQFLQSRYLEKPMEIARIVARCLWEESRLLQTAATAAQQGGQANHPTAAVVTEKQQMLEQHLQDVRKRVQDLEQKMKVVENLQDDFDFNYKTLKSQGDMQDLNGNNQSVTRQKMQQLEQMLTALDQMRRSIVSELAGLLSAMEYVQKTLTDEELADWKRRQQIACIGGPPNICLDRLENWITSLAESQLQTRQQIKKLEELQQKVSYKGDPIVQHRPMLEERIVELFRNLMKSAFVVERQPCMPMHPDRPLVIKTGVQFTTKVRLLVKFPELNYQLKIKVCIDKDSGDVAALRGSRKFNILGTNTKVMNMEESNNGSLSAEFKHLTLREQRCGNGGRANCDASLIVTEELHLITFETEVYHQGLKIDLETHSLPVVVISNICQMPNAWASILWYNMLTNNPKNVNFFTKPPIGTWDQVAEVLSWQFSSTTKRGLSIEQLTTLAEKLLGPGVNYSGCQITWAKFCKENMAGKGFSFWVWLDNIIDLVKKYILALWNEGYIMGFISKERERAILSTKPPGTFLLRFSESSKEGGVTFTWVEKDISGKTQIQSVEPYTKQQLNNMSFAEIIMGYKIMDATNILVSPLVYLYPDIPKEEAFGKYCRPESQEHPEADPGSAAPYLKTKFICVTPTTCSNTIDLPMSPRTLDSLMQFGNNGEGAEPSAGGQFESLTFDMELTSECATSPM

Sequence of Hypoxia-inducible factor 1-alpha (Homo sapiens) (Q16665 whole entry, looked up): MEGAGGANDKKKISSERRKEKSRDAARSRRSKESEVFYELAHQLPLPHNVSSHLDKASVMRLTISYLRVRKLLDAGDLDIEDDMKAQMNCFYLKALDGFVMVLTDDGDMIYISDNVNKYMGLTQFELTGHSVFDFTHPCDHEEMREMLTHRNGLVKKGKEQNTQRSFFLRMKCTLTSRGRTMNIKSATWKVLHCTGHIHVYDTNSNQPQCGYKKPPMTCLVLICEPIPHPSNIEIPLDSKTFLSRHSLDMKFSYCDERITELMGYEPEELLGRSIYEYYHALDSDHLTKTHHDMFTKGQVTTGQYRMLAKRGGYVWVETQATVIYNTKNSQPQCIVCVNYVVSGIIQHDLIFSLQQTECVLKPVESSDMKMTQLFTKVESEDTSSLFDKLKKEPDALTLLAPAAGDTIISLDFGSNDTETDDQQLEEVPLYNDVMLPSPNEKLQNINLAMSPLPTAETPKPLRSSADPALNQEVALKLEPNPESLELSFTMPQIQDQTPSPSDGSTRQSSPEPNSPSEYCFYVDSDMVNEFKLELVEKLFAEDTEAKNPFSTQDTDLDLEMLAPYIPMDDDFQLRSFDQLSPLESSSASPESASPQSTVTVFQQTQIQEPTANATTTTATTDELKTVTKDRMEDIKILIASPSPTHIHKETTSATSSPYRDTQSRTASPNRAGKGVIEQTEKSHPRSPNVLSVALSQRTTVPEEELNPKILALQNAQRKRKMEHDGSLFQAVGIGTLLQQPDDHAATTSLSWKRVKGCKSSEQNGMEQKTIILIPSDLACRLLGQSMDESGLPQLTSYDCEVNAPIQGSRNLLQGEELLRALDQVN
Sequence of Heat shock factor protein 1 (Homo sapiens) (Q00613 whole entry, looked up, the tested form may be a part): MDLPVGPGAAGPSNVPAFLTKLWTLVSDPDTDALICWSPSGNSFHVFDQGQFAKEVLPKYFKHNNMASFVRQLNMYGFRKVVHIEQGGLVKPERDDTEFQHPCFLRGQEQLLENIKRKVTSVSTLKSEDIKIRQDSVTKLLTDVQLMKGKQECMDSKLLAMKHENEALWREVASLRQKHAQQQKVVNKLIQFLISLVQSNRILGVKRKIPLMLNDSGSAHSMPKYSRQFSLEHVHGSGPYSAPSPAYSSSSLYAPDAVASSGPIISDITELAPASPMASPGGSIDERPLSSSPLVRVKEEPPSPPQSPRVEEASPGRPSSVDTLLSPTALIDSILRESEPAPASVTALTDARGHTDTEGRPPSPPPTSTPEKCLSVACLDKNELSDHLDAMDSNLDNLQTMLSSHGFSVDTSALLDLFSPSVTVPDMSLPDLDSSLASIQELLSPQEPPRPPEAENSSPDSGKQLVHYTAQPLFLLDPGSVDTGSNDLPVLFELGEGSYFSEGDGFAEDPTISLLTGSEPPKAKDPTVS
Sequence of Bile acid receptor (Homo sapiens) (Q96RI1 whole entry, looked up): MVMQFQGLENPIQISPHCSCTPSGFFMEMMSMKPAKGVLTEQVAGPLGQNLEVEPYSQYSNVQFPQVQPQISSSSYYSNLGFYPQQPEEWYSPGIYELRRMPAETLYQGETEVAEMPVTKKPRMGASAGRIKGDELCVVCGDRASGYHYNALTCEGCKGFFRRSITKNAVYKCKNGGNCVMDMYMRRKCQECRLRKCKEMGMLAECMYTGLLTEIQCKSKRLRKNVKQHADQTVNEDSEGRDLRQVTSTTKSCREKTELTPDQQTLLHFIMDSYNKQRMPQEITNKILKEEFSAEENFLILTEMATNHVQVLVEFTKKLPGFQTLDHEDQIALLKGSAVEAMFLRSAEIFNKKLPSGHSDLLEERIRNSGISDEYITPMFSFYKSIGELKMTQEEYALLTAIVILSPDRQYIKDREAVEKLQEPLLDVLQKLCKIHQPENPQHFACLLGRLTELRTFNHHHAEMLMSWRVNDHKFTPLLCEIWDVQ
Sequence of Hepatocyte nuclear factor 6 (Homo sapiens) (Q9UBC0 whole entry, looked up): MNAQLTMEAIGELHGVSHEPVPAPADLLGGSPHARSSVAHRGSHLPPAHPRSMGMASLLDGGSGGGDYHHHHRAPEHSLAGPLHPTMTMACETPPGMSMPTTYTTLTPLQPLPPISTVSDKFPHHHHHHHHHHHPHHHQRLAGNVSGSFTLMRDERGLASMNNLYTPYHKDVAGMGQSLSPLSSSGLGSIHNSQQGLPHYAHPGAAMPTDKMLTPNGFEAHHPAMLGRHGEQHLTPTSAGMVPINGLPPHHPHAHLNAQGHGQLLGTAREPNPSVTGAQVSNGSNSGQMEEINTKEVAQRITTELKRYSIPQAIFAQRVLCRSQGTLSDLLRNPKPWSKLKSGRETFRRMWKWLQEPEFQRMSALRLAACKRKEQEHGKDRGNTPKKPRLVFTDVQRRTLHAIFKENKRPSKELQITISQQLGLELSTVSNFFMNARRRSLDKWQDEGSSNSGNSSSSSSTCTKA
Sequence of Paired box protein Pax-6 (Homo sapiens) (P26367 whole entry, looked up): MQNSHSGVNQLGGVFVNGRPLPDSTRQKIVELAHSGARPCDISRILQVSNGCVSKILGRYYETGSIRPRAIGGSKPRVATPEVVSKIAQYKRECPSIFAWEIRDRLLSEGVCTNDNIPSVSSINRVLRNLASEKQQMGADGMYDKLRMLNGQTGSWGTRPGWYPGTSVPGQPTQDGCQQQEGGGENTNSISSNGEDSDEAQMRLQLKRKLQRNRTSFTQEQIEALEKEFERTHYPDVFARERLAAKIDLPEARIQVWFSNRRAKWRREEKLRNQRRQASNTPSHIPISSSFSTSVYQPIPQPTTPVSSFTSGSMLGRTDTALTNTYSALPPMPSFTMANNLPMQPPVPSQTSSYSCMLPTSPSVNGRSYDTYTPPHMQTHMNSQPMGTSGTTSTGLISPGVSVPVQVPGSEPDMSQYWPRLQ

Take `CN(C)c1ccc(C(=O)c2ccc(N(C)C)cc2)cc1`: the molecule was classed as inactive in [1], in assay [2], in assay [3], in assay [4], in [5] and in assay [6]. In addition, the molecule was classed as inactive in assay [7], in [8], in [9], in assay [10], in assay [12] and in assay [13]. Further, the call in assay [14], in assay [15], in assay [16], in [17] and in assay [18] was inactive. Moreover, the AC50 in [11] is 3.72 µM (active).

Turning to `CCCCCCCCn1sccc1=O`, the call in assay [1], in assay [2], in assay [4], in [5], in assay [6] and in [12] was inactive. Besides, the molecule was called inactive in [13], in assay [20] and in [17]. Besides, the half-maximal activity concentration (AC50) was 17.6 µM (active) in assay [3]; 21 µM (active) in assay [7]; 16.7 µM (active) in assay [8]; 16.7 µM (active) in assay [9]; 19.1 µM (active) in assay [19]; 18.5 µM (active) in [11]. The AC50 in assay [14] was 18.4 µM (active); in [15] it was 17 µM (active); in assay [16], 14.8 µM (active); in [18], 15.6 µM (active).

Regarding `CN(C)C(=O)Nc1ccc(Cl)cc1`, the call in assay [1], in assay [2], in assay [3], in assay [4], in [5] and in assay [6] was inactive. Besides, the outcome in assay [7], in [8], in assay [9], in [10], in assay [19] and in assay [11] was inactive. For the same molecule, the molecule was called inactive in assay [12], in assay [13], in assay [14], in [15], in [16] and in assay [20]. For the same molecule, the molecule was called inactive in [17] and in assay [18].

The values are drawn from PubChem BioAssay (EPA / NIEHS).
